Compounds with a hit are over-represented: about 8.2% of the library has one in this group of screens.
MCF10A rerep: induces DNA re-replication in MCF 10a normal breast cells | MCF 10A DNA re-replication, Hoechst nuclear intensity, 48 h | Potency, µM (series often up to 46.1 µM), most hits filed as activators | 350,000 compounds, 2.9% hits; also: nearly all actives have a fitted effect of over 50% in size
SW480 rereplic: induces DNA re-replication in SW480 colon adenocarcinoma cells. 340,000 compounds, 1.8% hits. SW480 DNA re-replication, Hoechst DNA content imaging, 48 h. Potency, µM (highest dose often 46.1 µM), usual class: activators. AID 624297; also: nearly all actives have a fitted effect of over 55% in size
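250 cells/well; 23 nL cpd via pin tool; 48 hr, 37 C, 5% CO2; Hoechst 40 min; imager read of total nuclear intensity, ex 405/em 500-530 nm.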
ELG1 DNA repair: ELG1-dependent DNA repair inhibition; HEK293T ELG1-luciferase reporter, luminescence, 16 h; DNA damage induced by 5-fluorouridine; 330,000 compounds, 2.3% hits; Potency, µM (highest dose often 46.1 µM), actives largely listed as inhibitors; also: nearly all actives have a fitted effect of over 55% in size
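HEK293T cells expressing luciferase-tagged ELG1 (2,000/well) received 5-Fluorouridine plus compound or DMSO for 16 hr at 37 °C. Luciferase was read by ONE-Glo luminescence after 30 min at room temperature.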
KB-3-1 cytotox: kills parental KB-3-1 adenocarcinoma cells | Potency, µM (titrated, usually from 46.1 µM), hits mostly cytotoxic | 400,000 compounds, 1.4% hits | KB-3-1 viability, CellTiter-Glo ATP luminescence, 72 h; also: nearly all actives have a fitted effect of over 60% in size
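Parental KB-3-1 viability, qHTS format: 72 h compound exposure, 37 °C; CellTiter-Glo; media-only wells and DMSO plates as controls; concentration-effect fits on corrected data.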
KB-V1 MDR tox: kills drug-selected multidrug resistant KB-V1 cells; 400,000 compounds, 3.4% hits; KB-V1 MDR cells viability, CellTiter-Glo, 72 h; Potency, µM (highest dose often 46.1 µM), actives largely listed as cytotoxic; also: nearly all actives have a fitted effect of over 60% in size
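Cells of the MDR subline KB-V1 are plated, dosed with compound at multiple concentrations, and incubated 72 h at 37 degrees C; CellTiter-Glo is then added and luminescence read after 10 min.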
Each line names hits and unclear results; the compound was inactive in the other large screens. Calls follow the shape of the dose curve; as a rule, active = well fitted curve in the direction sought with a large enough effect; inconclusive = small, poorly fitted or top-dose-only effect, or another doubt; inactive = no such curve, though single readings can be large; an effect the other way counts as inactive or inconclusive.

COc1ccc(OC)c(NS(=O)(=O)c2ccc(SC)cc2)c1	MCF10A rerep 13µM, SW480 rereplic 13µM, ELG1 DNA repair inconclusive, KB-3-1 cytotox 7.3µM, KB-V1 MDR tox 4.1µM
CCN(CC)CCn1c2ccccc2c2cnc(N=CN(C)C)c(C#N)c21	MCF10A rerep 20.6µM, KB-3-1 cytotox inconclusive, KB-V1 MDR tox inconclusive
CC/C(=N\NC(=O)CCC(=O)NCc1ccccc1)c1ccc(O)cc1	MCF10A rerep inconclusive, SW480 rereplic inconclusive, KB-3-1 cytotox 3.3µM
Cc1ccc(NC(=O)c2ccc(=O)[nH]n2)cc1S(=O)(=O)Nc1ccccc1Cl	none
CN(CC(=O)Nc1ccc(Cl)c(Cl)c1)C(=O)CNC(=O)Cc1ccccc1	none
C=CCC[C@H](Cc1ccc(F)cc1)C(=O)OC[C@H](Cc1c[nH]c2ccccc12)NC(=O)[C@@H](CC=C)CC(=O)NCCO	ELG1 DNA repair 20.6µM
NNc1nc(-c2ccccc2)c2cc(Cl)ccc2n1	MCF10A rerep 10.3µM
CCCCNC(=O)Cn1c(SCc2ccccc2C)nc2ccncc21	none (no result: MCF10A rerep, SW480 rereplic, ELG1 DNA repair)
COc1ccc(CNC(=O)CN2C(=O)NC3(CCCCCCC3)C2=O)cc1	none
CCc1cccc(NC(=O)c2ccc(Cn3nc(C)cc3C)o2)c1	KB-V1 MDR tox 15µM
CCOC(=O)[C@H]1[C@H]2COc3ccc(C)cc3[C@@H]2N2C(=O)c3cc(F)c(F)cc3NC(=O)[C@@]12C	ELG1 DNA repair inconclusive, KB-3-1 cytotox inconclusive
Cc1ccccc1CS(=O)(=O)Cc1ccc(C(=O)NCc2ccc(F)cc2)o1	KB-V1 MDR tox inconclusive (no result: MCF10A rerep, SW480 rereplic, ELG1 DNA repair)
COc1ccc(-n2c(C)nc3c(cnn3-c3ccc(Cl)cc3)c2=O)cc1	ELG1 DNA repair 18µM, KB-3-1 cytotox inconclusive
CCc1cc2c(NCC3CCCO3)ncnc2s1 (centres undefined)	ELG1 DNA repair inconclusive, KB-3-1 cytotox inconclusive, KB-V1 MDR tox 16.4µM
Cc1ccc(-n2ncc3c(NC4CCCCCC4)ncnc32)cc1Cl	none (no result: MCF10A rerep, SW480 rereplic, ELG1 DNA repair)
O=C(NCc1ccco1)C1CC(c2ccc(Cl)c(Cl)c2)=NO1 (centres undefined)	MCF10A rerep inconclusive
CCn1c(C(=O)NC(C)c2ccc3c(c2)OCCO3)cc2sccc21 (centres undefined)	none
Cc1nc2c(ccc3nc(NC(=O)c4ccc5c(c4)OCCO5)sc32)s1	MCF10A rerep 2.3µM, SW480 rereplic inconclusive, ELG1 DNA repair inconclusive
C=CCn1c(=O)c(C(=O)Nc2ccccc2C)c(O)c2ccccc21	MCF10A rerep 18.4µM, ELG1 DNA repair inconclusive, KB-3-1 cytotox inconclusive, KB-V1 MDR tox inconclusive
CCCCCCOc1ccc(OC(=O)c2ccncc2)cc1	MCF10A rerep 23µM, SW480 rereplic inconclusive, ELG1 DNA repair inconclusive
O=C(CCl)N(c1ccccc1)C1CCS(=O)(=O)C1 (centres undefined)	MCF10A rerep inconclusive, SW480 rereplic 16.4µM, ELG1 DNA repair inconclusive, KB-V1 MDR tox inconclusive
Cc1cc(=O)[nH]c(SCc2cccc(Br)c2)n1	KB-V1 MDR tox inconclusive
COc1cccc(C(=O)Nc2ncc3c(n2)CC(c2ccc(OC)cc2OC)CC3=O)c1 (centres undefined)	MCF10A rerep 2.3µM, SW480 rereplic 6.5µM, ELG1 DNA repair inconclusive, KB-3-1 cytotox inconclusive, KB-V1 MDR tox 5.2µM
O=C(O)c1ccc(Sc2nnc(-c3cccc(Br)c3)o2)c([N+](=O)[O-])c1	none
O=C1NC(c2ccc3ccccc3c2)Nc2ccccc21 (centres undefined)	KB-3-1 cytotox inconclusive, KB-V1 MDR tox 16µM (no result: MCF10A rerep, SW480 rereplic, ELG1 DNA repair)
CCCCc1c(-c2ccccc2OC)ncn1CCc1ccccc1Cl	KB-3-1 cytotox inconclusive, KB-V1 MDR tox 18µM (no result: MCF10A rerep, SW480 rereplic, ELG1 DNA repair)
CCOC(=O)c1sc(NC(=O)CSc2nnnn2-c2ccc(C)cc2C)nc1C	MCF10A rerep inconclusive
Cc1ccc(C(=O)CC(=O)c2ccccc2C)c(O)c1	MCF10A rerep inconclusive, KB-3-1 cytotox inconclusive, KB-V1 MDR tox inconclusive
O=C(Cn1ncc2c3ccccc3n(Cc3ccccc3)c2c1=O)N1CCN(c2ccccn2)CC1	none
CCC(=O)Nc1nc(C)c(-c2csc(Nc3cccc(C(=O)O)c3)n2)s1	none
COc1ccc(CCNC(=O)c2cc(C3CC3)nc3c2cnn3C(C)C)cc1	ELG1 DNA repair inconclusive, KB-3-1 cytotox inconclusive, KB-V1 MDR tox inconclusive
COc1ccc(C)cc1NC(=O)C(NCC1CCCO1)c1ccccc1 (centres undefined)	MCF10A rerep inconclusive, KB-V1 MDR tox 16µM
CCCCC	none (no result: ELG1 DNA repair, KB-3-1 cytotox, KB-V1 MDR tox)
CCOc1cc(C)nc(NCc2ccccc2)n1	MCF10A rerep 11.6µM, SW480 rereplic inconclusive
Cc1cccc(Cl)c1OCCCCn1ccnc1	KB-V1 MDR tox 21µM
CCn1c(CNC(=O)COc2ccc(C(C)C)cc2)nnc1SCC(=O)Nc1ccc(F)cc1	ELG1 DNA repair inconclusive
CCn1ncc(Br)c1C(=O)Nc1cc([N+](=O)[O-])ccc1C	KB-3-1 cytotox inconclusive, KB-V1 MDR tox 16µM
O=C(CNc1ccc2ccccc2c1)N/N=C/c1cc2ccccc2nc1Cl	MCF10A rerep 18µM
CCCCn1c(SCC#N)nc2ccccc2c1=O	none (no result: MCF10A rerep, SW480 rereplic, ELG1 DNA repair)
Cc1cc(C)c(NC(=O)CN)c(C)c1	MCF10A rerep inconclusive, SW480 rereplic inconclusive
Cc1ccc(/C=N/NC(=O)c2cc(-c3ccncc3)nc3ccccc23)o1	MCF10A rerep inconclusive, SW480 rereplic inconclusive, KB-3-1 cytotox 5.8µM
COc1ccc(-c2nn(-c3ccccc3)cc2CN(C)CCn2ccnc2C)c(F)c1	KB-V1 MDR tox 9.2µM
CCOC(=O)[C@]12CCCC=C1N(Cc1ccccc1)C(=O)[C@H](CC(=O)N1CCOCC1)C2	KB-V1 MDR tox inconclusive (no result: MCF10A rerep, SW480 rereplic, ELG1 DNA repair)
O=Nc1c(O)[nH]c2c(F)cccc12	none
O=C(O)C1C2OC3C(OC(=O)C31)C2Br (centres undefined)	KB-V1 MDR tox inconclusive (no result: ELG1 DNA repair)
COc1ccc(C(C)=O)cc1CSc1nc2ccccc2c(=O)n1-c1ccccc1C	KB-V1 MDR tox 21µM
Cc1ccccc1-n1c(=O)/c(=C\c2ccco2)s/c1=C(/C#N)C(=O)Nc1ccccc1	ELG1 DNA repair 4.6µM

High-throughput results from PubChem BioAssay.
